KB-V1 MDR tox: kills drug-selected multidrug resistant KB-V1 cells; KB-V1 MDR cells viability, CellTiter-Glo, 72 h; Potency, µM (highest dose often 46.1 µM), actives largely listed as cytotoxic; actives 3.4% (n = 400,000); AID 1347076; note: % is set by controls: 0 for no effect and ±100 for the full control effect; nearly all actives have a fitted effect of over 60% in size
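Cells of the MDR subline KB-V1 are plated, dosed with compound at multiple concentrations, and incubated 72 h at 37 degrees C; CellTiter-Glo is then added and luminescence read after 10 min.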
SW480 rereplic: DNA re-replication induction in SW480 cells; SW480 DNA re-replication, Hoechst DNA content imaging, 48 h; Potency, µM (doses to about 46.1 µM), for inactives: at the top dose re-replication activation, hits mostly activators; actives 1.8% (n = 340,000); note: % of control where 0% means no effect; nearly all actives have a fitted effect of over 55% in size
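Compounds, transferred as 23 nL by pin tool, were incubated with cells for 48 hr; DNA content per nucleus was then quantified by Hoechst staining and fluorescence plate imaging.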
MCF10A rereplic: induces DNA re-replication in MCF 10a normal breast cells; Potency, µM (top dose mostly 46.1 µM), for inactives: top-dose activity, positive = re-replication, usual class: activators; actives 2.9% (n = 350,000); MCF 10A DNA re-replication, Hoechst nuclear intensity, 48 h; AID 624296; note: % of control where 0% means no effect; nearly all actives have a fitted effect of over 50% in size
KB-3-1 tox: KB-3-1 parental cell cytotoxicity; KB-3-1 viability, CellTiter-Glo ATP luminescence, 72 h; Potency, µM (top dose mostly 46.1 µM), hits mostly cytotoxic; actives 1.4% (n = 400,000); note: % is set by controls: 0 for no effect and ±100 for the full control effect; nearly all actives have a fitted effect of over 60% in size
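Parental KB-3-1 adenocarcinoma cells in phenol-red-free DMEM with 10% FBS were pin-treated with compounds at several concentrations, incubated 72 h at 37 °C, and viability read by CellTiter-Glo luminescence; concentration-effect curves were fitted after normalization.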
PINK1 modulator: changes PINK1 expression; PINK1 immunofluorescence, high-content cytometry, 24 h; Potency, µM (highest dose often 76.6 µM), inactives show at the highest dose activation (PINK1 increase), most hits filed as activators; actives 0.2% (n = 410,000); AID 624263; active = well fitted activation curve with a large enough effect; inconclusive = small, poorly fitted or top-dose-only effect; cell line not stated here; note: % of control where 0% means no effect; nearly all actives have a fitted effect of over 65% in size
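PINK1 protein level read as immunofluorescence by microplate cytometer in a fixed, stained stable cell line after 24 h exposure to five compound concentrations, with CCCP as control.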
* marks the source's active call; other numbers are inactive results; i = inactive; ? = inconclusive; nt = not tested or not shown; ! = not confirmed by another sample; [ ] = remark or other dose. Only some compounds are listed: those with a hit (about 6.7% of all), similar ones and a draw of the others. Unless noted, calls come from the whole dose curve; as a rule, active = well fitted curve in the direction sought with a large enough effect; inconclusive = small, poorly fitted or top-dose-only effect, or another doubt; inactive = no such curve, though single readings can be large; an effect the other way counts as inactive or inconclusive. Potency is the fitted concentration of half-maximal effect.

SMILES	KB-V1 MDR tox	SW480 rereplic	MCF10A rereplic	KB-3-1 tox	PINK1 modulator
CC(C)Cc1cc(C(=O)Nc2sc3c(c2C#N)CCC3)no1	i	1.1%	2.0%	i	4.5%
CC1CCN(c2nc(-c3ccncc3)nc3ccccc23)CC1	?	10.0%	?	?	0.1%
CCc1nc(N)nc(N)c1-c1ccc(Cl)c(N=[N+]=[N-])c1	16.4µM*	13.6%	?	11.6µM*!	-4.0%
CCOC(=O)c1ccccc1NS(=O)(=O)c1ccc(OCC)cc1	?	11.6µM*	13µM*	?	5.7%[38.3 µM]
O=C(NCCC1CCCCN1S(=O)(=O)c1cccs1)C(=O)NCc1ccccc1 (stereo not drawn)	14.6µM*	?	?	?	3.7%
CCCN(CCC)CC(O)Cn1cc(/C=C/C(=O)c2ccc(OCC)cc2)c2ccccc21 (stereo not drawn)	?	nt	nt	i	-6.1%
O=C1NC[C@H](CCCCN2C[C@@H](Cc3ccccc3)N(CC3CCCCC3)C(=O)C2=O)N(CCC2CCCCC2)C1=O	i	nt	nt	?	18.9%
CCC(=O)N1CCN(c2ccc(NC(=O)c3ccc([N+](=O)[O-])o3)cc2Cl)CC1	i	2.3%	?	?	-1.2%
COc1ccccc1NC(=O)Cn1c(=O)n(Cc2ccccc2)c(=O)c2ccccc21	i	nt	nt	i	-0.2%
C1=C(CCNc2ncnc3c2[nH]c2ccccc23)CCCC1	?	9.7%	?	5.17µM*	?
COc1ccc(-c2nc(C#N)c(N3CCc4ccccc4C3)o2)cc1OC	2.06µM*	7.5%	?	i	-24.0%[38.3 µM]
Cc1c(Cl)cccc1NC(=O)Cn1nc(C)n2cccc2c1=O	i	-30.9%	-1.9%	i	-1.3%
Fc1ccc(CN2CCN(c3ncnc4scc(-c5ccc(F)cc5)c34)CC2)cc1	i	2.2%	?	i	12.0%
OCCN=C1CCCc2c1[nH]c1ccc(Br)cc21	0.326µM*	-2.1%[9.22 µM]	20.6%	1.03µM*	-1.1%
Cc1sc2nc(CN3CCCC3)nc(N3CCN(S(=O)(=O)c4ccccc4)CC3)c2c1C	i	-2.8%	5.3%	i	3.1%
NC(=O)C1(N2CCCCC2)CCN(C(=O)Nc2ccc(Cl)c(Cl)c2)CC1	nt	nt	nt	nt	0.8%
COc1cccc2c3c(c(C)nc12)CCN3c1ccccc1	?	0.8%	0.0%	i	1.8%
O=S(=O)(c1ccc(N2CCCC2c2nc3ccccc3s2)nc1)N1CCOCC1 (stereo not drawn)	8.2µM*	-1.2%	3.9%	i	3.4%
COc1ccc2cc(C#N)c(SCC(=O)N3CC(=O)Nc4ccccc43)nc2c1	i	?	20.6µM*	7.31µM*	?
COc1ccc(-n2c(C)cc(/C=C3/SC(=S)N(C)C3=O)c2C)cc1	i	-85.6%	-8.3%	i	10.2%
Cc1cccc2cc3c(N)c(C(=O)N4CCc5ccccc54)sc3nc12	9.2µM*	?	?	?	9.2%
CC(=O)c1c(C)[nH]c(C(=O)N2CCc3ccccc32)c1C	i	0.7%	2.1%	i	9.2%
Cc1cccc(-c2nnc(NC(=O)c3ccc(Cl)cc3)o2)c1	13µM*	?	14.6µM*	?	?
COCc1ccc(C(=O)Nc2ccccc2C(=O)NCc2cccnc2)cc1	?	-1.3%	5.6%	i	0.2%
Cc1cc(C)n(-c2nc(NCC3CCCO3)c3c4c(sc3n2)COC(C)(C)C4)n1 (stereo not drawn)	?	16.8%	?	16.4µM*	3.3%
SMILES	KB-V1 MDR tox	SW480 rereplic	MCF10A rereplic	KB-3-1 tox	PINK1 modulator
CCOc1ccccc1NC(=O)N1CCN(C)c2ncccc21	i	nt	nt	i	3.8%
CC(=O)n1cc([C@@H]2C=C(C(=O)NCc3ccccc3)O[C@H](OCc3ccc(CO)cc3)C2)c2ccccc21	i	-3.8%	13µM*	i	1.5%
CC1(C)CC(=O)C2=C(C1)N(Cc1ccco1)C(=O)C2(NC(=O)C1CCCCC1)C(F)(F)F (stereo not drawn)	?	14.8%	0.8%	i	0.8%[38.3 µM]
COc1ccc(-c2oc(NC(=O)CSc3nncn3C)c(C#N)c2-c2ccc(OC)cc2)cc1	i	2.4%	13µM*	?	-1.2%
CCN(CC)c1ccc(NC(=O)c2sc3nc4c(cc3c2N)CN(C)CC4)cc1	i	nt	nt	i	0.7%
COc1ccc(/C=C2\SC(=S)N(CCCCCC(=O)Nc3cc(C)on3)C2=O)cc1OC	i	-2.4%	2.5%	i	14.1µM*
Cc1cc(Nc2cccc(C(F)(F)F)c2)nc2ccc(NC(=O)Cc3ccc(Cl)cc3)cc12	i	nt	nt	i	?
CCn1nc(C)c(CN2CCC3(CCC(CNC(=O)c4ccccc4)O3)CC2)c1C (stereo not drawn)	nt	nt	nt	nt	0.4%
COc1cc(NC(=O)CSCc2ccc(Cl)cc2)c(C(=O)O)cc1OC	?	-11.6%	1.9%	i	1.0%
O=C(NCCN1CCN(c2cccc(Cl)c2)CC1)c1ccc(CSc2nc3ccncc3[nH]2)cc1	i	15.5%	18.4µM*	?	-1.2%
CCCCCn1c(N)c(-c2nc3ccccc3s2)c2c([N+](=O)[O-])nn(CC)c(=O)c21	18.4µM*	-0.2%	2.91µM*	i	?
CCc1ccccc1NC(=O)CCc1nc(-c2ccc(C)cc2)no1	i	-3.1%	10.2%	i	15.4%
Fc1ccc(CN2CCN(C(=S)NCCc3ccccc3)CC2)c(Cl)c1	20.6µM*	1.9%	23.0%	?	-0.6%
Clc1ccccc1Cn1nnc2c(N3CCOCC3)nc(C3CC3)nc21	3.66µM*	-6.9%	-3.5%	i	?
COc1ccc(C(C)(O)c2nc(-c3ccc4c(c3)OCO4)cs2)cc1 (stereo not drawn)	i	nt	nt	i	4.4%
O=C(Cn1cnc2ccccc2c1=O)N1CCN(Cc2ccccc2)CC1	23.1µM*	-5.1%	-4.4%	i	3.7%
C=CCn1c(SCc2nc3ccccc3[nH]2)nnc1-c1ccc(OC)cc1	4.61µM*	-8.0%	22.1%	i	-2.8%[38.3 µM]
COc1cc(-c2c(OC)cccc2OC)cc2c1OCCN(Cc1cn[nH]c1-c1ccc(Cl)cc1)C2	nt	nt	nt	nt	-0.4%
CCc1noc(-c2ccc(N3CCCCC3C)c([N+](=O)[O-])c2)n1 (stereo not drawn)	i	nt	nt	i	1.4%
CN(c1ccccc1)S(=O)(=O)c1ccc(C(=O)Nc2nnc(-c3ccco3)o2)cc1	?	20.6µM*	2.7%	?	0.8%
Cc1ccc(-n2c(Cl)c(Cl)nc(Cl)c2=O)cc1	i	8.2µM*	1.84µM*	?	-4.1%
COc1ccccc1N1CCN(c2ncnc3c2c(-c2ccccc2)cn3-c2cccc(C)c2)CC1	nt	nt	nt	nt	0.9%
Cc1cccc(C(=O)NC2(C(F)(F)F)N=C(c3ccccc3)N(C3CCCCC3)C2=O)c1 (stereo not drawn)	i	nt	nt	i	-1.5%
COc1ccc(N(Cc2ccccc2)S(=O)(=O)c2cccc(C(=O)Nc3ccccn3)c2)cc1	3.66µM*	13.4%	?	?	0.7%
COc1cc(NC(=O)Cn2nc(C(F)(F)F)c(Br)c2C)cc([N+](=O)[O-])c1	18.4µM*	-5.4%	-0.2%	i	?

Bioassay records deposited in PubChem by National Center for Advancing Translational Sciences (NCATS).
